According to PubChem BioAssay (NCI):
About 83,000 compounds went through this panel and 20% of them were active in at least one assay; those are over-represented in the sample as a whole.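 Treatment: one concentration, 48 hours, 96-well format. Scoring: percent growth, with anything below 10 considered active.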 Active and inactive are the calls of the source.

Experiments:
Test in all cases: NCI-60 one-dose screen, 48 h (100 = growth as untreated, 0 = no growth, -100 = all killed)
Details in all cases: 10 µM
HCT-15 colon = tested on: HCT-15 colon
HT29 colon = tested on: HT29 colon
SNB-75 CNS = tested on: SNB-75 CNS
SNB-19 CNS = tested on: SNB-19 CNS
U251 CNS = tested on: U251 CNS
PC-3 prostate = tested on: PC-3 prostate
SK-MEL-5 melanoma = tested on: SK-MEL-5 melanoma
UACC-62 melanoma = tested on: UACC-62 melanoma
LOX IMVI melanoma = tested on: LOX IMVI melanoma
SK-MEL-28 melanoma = tested on: SK-MEL-28 melanoma
SK-MEL-2 melanoma = tested on: SK-MEL-2 melanoma
EKVX NSCLC = tested on: EKVX NSCLC
UO-31 renal = tested on: UO-31 renal
TK-10 renal = tested on: TK-10 renal
ACHN renal = tested on: ACHN renal
CAKI-1 renal = tested on: CAKI-1 renal
A498 renal = tested on: A498 renal
MOLT-4 leukemia = tested on: MOLT-4 leukemia
SN12C renal = tested on: SN12C renal
CCRF-CEM leukemia = tested on: CCRF-CEM leukemia

Measured: growth

NC1CCC(Nc2nc(NCc3ccc(-c4ccco4)nc3)c3ncn(C4CCCC4)c3n2)CC1 (stereo unspecified)
inactive: SNB-19 CNS 14.2% | UO-31 renal 10.8% | CAKI-1 renal 17.3%
active: HCT-15 colon 3.49% | HT29 colon -21.9% | SNB-75 CNS -46.9% | U251 CNS 5.19% | PC-3 prostate -1.27% | SK-MEL-5 melanoma -6.6% | UACC-62 melanoma -31% | LOX IMVI melanoma -26.2% | SK-MEL-28 melanoma 0.269% | SK-MEL-2 melanoma -73.6% | EKVX NSCLC -2.93% | TK-10 renal 3.91% | ACHN renal 2.36% | A498 renal -70.8% | MOLT-4 leukemia -12.3%

CCOc1ccc2c(c1)CC[C@@H]1[C@@H]2CC[C@]2(C)[C@@H](O)[C@@H](O)C[C@@H]12
inactive: HCT-15 colon 95% | HT29 colon 109% | SNB-75 CNS 107% | SNB-19 CNS 99% | U251 CNS 95% | PC-3 prostate 91.2% | SK-MEL-5 melanoma 96.8% | UACC-62 melanoma 94.4% | LOX IMVI melanoma 102% | SK-MEL-28 melanoma 100% | SK-MEL-2 melanoma 115% | SN12C renal 93.7% | UO-31 renal 89.3% | TK-10 renal 105% | ACHN renal 126% | CAKI-1 renal 89.8% | A498 renal 107% | CCRF-CEM leukemia 87.9% | MOLT-4 leukemia 95.2%

COc1ccc(C2C=C(c3ccc(Cl)c(Cl)c3)N=C3SC(C)=CN32)cc1 (stereo unspecified)
inactive: HCT-15 colon 85.5% | HT29 colon 71.1% | SNB-75 CNS 89.8% | SNB-19 CNS 96.6% | U251 CNS 84.2% | PC-3 prostate 90.5% | SK-MEL-5 melanoma 93.6% | UACC-62 melanoma 92.1% | LOX IMVI melanoma 83.4% | SK-MEL-28 melanoma 104% | SK-MEL-2 melanoma 94.8% | SN12C renal 99.6% | UO-31 renal 77.5% | TK-10 renal 92.8% | ACHN renal 103% | CAKI-1 renal 95.7% | A498 renal 91% | CCRF-CEM leukemia 82.8% | MOLT-4 leukemia 79.5%

C#Cc1ccc(-n2c(/C=C/c3cc(OC)c(OC)c(OC)c3)nc3ncccc3c2=O)cc1
inactive: HCT-15 colon 48.6% | HT29 colon 16% | SNB-75 CNS 34% | SNB-19 CNS 88.9% | U251 CNS 79.3% | PC-3 prostate 43.8% | UACC-62 melanoma 52.7% | LOX IMVI melanoma 56.9% | SK-MEL-28 melanoma 77.6% | SN12C renal 82.1% | UO-31 renal 45.8% | TK-10 renal 112% | ACHN renal 60.5% | CAKI-1 renal 64.2% | A498 renal 24.5% | CCRF-CEM leukemia 55.9% | MOLT-4 leukemia 65.2%
active: SK-MEL-5 melanoma 9.66% | SK-MEL-2 melanoma -2.4%

COC1OC2COC(c3ccccc3)OC2C(=O)C1NC(=O)c1ccccc1 (stereo unspecified)
inactive: HCT-15 colon 101% | HT29 colon 105% | SNB-75 CNS 83% | SNB-19 CNS 94.9% | U251 CNS 109% | PC-3 prostate 85% | SK-MEL-5 melanoma 108% | UACC-62 melanoma 93.7% | LOX IMVI melanoma 90.1% | SK-MEL-28 melanoma 109% | SK-MEL-2 melanoma 94% | SN12C renal 96.7% | UO-31 renal 72.5% | TK-10 renal 108% | ACHN renal 98.9% | CAKI-1 renal 88.9% | A498 renal 116% | CCRF-CEM leukemia 97.7% | MOLT-4 leukemia 110%

CCOC(=O)c1cc(-c2ccccc2)nc(N)n1
inactive: HCT-15 colon 94.9% | HT29 colon 119% | SNB-75 CNS 84.7% | SNB-19 CNS 92% | U251 CNS 98.3% | PC-3 prostate 96.6% | SK-MEL-5 melanoma 100% | UACC-62 melanoma 99.9% | LOX IMVI melanoma 101% | SK-MEL-28 melanoma 111% | SK-MEL-2 melanoma 110% | SN12C renal 94.6% | UO-31 renal 79.1% | TK-10 renal 127% | ACHN renal 92.7% | CAKI-1 renal 94% | A498 renal 86.5% | CCRF-CEM leukemia 98.7% | MOLT-4 leukemia 108%

Clc1ccc(-c2nc(-c3cccs3)cn3ccnc23)cc1
inactive: HCT-15 colon 31.2% | HT29 colon 41.6% | SNB-75 CNS 68.1% | SNB-19 CNS 88.6% | U251 CNS 82.5% | PC-3 prostate 62.4% | SK-MEL-5 melanoma 53.2% | UACC-62 melanoma 60.2% | LOX IMVI melanoma 61.4% | SK-MEL-28 melanoma 92.5% | SK-MEL-2 melanoma 70.6% | SN12C renal 85.3% | UO-31 renal 45.9% | TK-10 renal 60.7% | ACHN renal 91.2% | CAKI-1 renal 59% | A498 renal 90.5% | CCRF-CEM leukemia 65.3% | MOLT-4 leukemia 62.4%

Cc1ccc(NC(=O)/C=N/O)cc1C
active: A498 renal 3.77%
inactive: HCT-15 colon 98.1% | HT29 colon 102% | SNB-75 CNS 84.4% | SNB-19 CNS 102% | U251 CNS 89.8% | PC-3 prostate 86.5% | SK-MEL-5 melanoma 97.6% | UACC-62 melanoma 95.4% | LOX IMVI melanoma 101% | SK-MEL-28 melanoma 104% | SK-MEL-2 melanoma 103% | SN12C renal 103% | UO-31 renal 71.6% | TK-10 renal 122% | ACHN renal 99.1% | CAKI-1 renal 92.1% | CCRF-CEM leukemia 90% | MOLT-4 leukemia 85.7%
